Experimental data reported in PubChem BioAssay (NCI).
Compounds without any hit were thinned out: in the full panel of roughly 79,000, 15% have a hit. Calls of active or inactive are those of the source. Cut-off read from the data, not from the text of the source: active = growth inhibition above about 70%; inactive = the rest.

Columns and labels:
[1] = NCI Yeast Anticancer Drug Screen. Data for the rad52 strain (AID 147);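 note: 0% = growth of vehicle-treated control cultures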; details: S. cerevisiae rad52 mutant growth inhibition, stronger effect = higher value
Outline: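 DNA repair-defective yeast; compound exposure; growth scored against vehicle controls.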

[2] = NCI Yeast Anticancer Drug Screen. Data for the wt1 strain (AID 149);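 note: 0% = growth of vehicle-treated wt1 cultures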; details: S. cerevisiae wt1 strain (SPY 50644) growth inhibition, stronger effect = higher value
Outline: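 Using yeast strain wt1, compound-induced growth inhibition was determined against vehicle-treated cultures.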

[3] = NCI Yeast Anticancer Drug Screen. Data for the rad50EPP+ strain (AID 151);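 note: 0% = growth of vehicle-treated control cultures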; details: S. cerevisiae rad50 mutant strain, stronger effect = higher value
Outline: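 rad50EPP+ yeast treated with test compounds. Readout: growth vs vehicle control.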

[4] = NCI Yeast Anticancer Drug Screen. Data for the rad50 strain (AID 155);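 note: 0% = growth of vehicle-only cultures of the same strain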; details: S. cerevisiae rad50 strain growth inhibition, stronger effect = higher value
Outline: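 Relative growth inhibition (compound vs vehicle) was measured in yeast with a defined repair-gene alteration.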

[5] = NCI Yeast Anticancer Drug Screen. Data for the mec2-1 strain (AID 157); details: S. cerevisiae mec2-1 strain, stronger effect = higher value
Outline: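 Growth inhibition is read against vehicle-treated controls after compound exposure of the mec2-1 yeast strain, which is defective in DNA damage repair or cell cycle control.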

[6] = NCI Yeast Anticancer Drug Screen. Data for the rad14 strain (AID 159);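 note: 0% = growth of vehicle-treated control cultures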; details: S. cerevisiae rad14 strain growth inhibition, stronger effect = higher value
Outline: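 Screen for anticancer potential: a yeast strain altered in DNA damage repair is grown with compound, and reduced growth is quantified against vehicle controls.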

[7] = NCI Yeast Anticancer Drug Screen. Data for the sgs1 mgt1 strain (AID 161);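 note: 0% = growth of cultures given vehicle only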; details: S. cerevisiae sgs1 mgt1 strain, stronger effect = higher value
Outline: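 Yeast cells carrying a defined DNA-repair defect were exposed to test compounds. Growth inhibition was measured relative to vehicle-treated controls.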

[8] = NCI Yeast Anticancer Drug Screen. Data for the CLN2oe strain (AID 163);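 note: 0% = growth of vehicle-only control cultures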; details: S. cerevisiae CLN2oe strain, stronger effect = higher value
Outline: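 Compound-treated yeast; growth vs vehicle ctrl = % inhibition. Genetically altered strain (cell-cycle control).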

[9] = NCI Yeast Anticancer Drug Screen. Data for the cln2 rad14 strain (AID 165);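 note: 0% = growth equal to vehicle treated cultures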; details: S. cerevisiae cln2 rad14 strain, stronger effect = higher value
Outline: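 Growth inhibition, relative to vehicle-treated controls, is the read-out. The test organism is a yeast strain with defined genetic alterations, cln2 rad14.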

[10] = NCI Yeast Anticancer Drug Screen. Data for the bub3 strain (AID 167); details: S. cerevisiae bub3 mutant strain, stronger effect = higher value
Outline: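 Screening used yeast with an engineered genetic alteration affecting cell cycle control. Compound-exposed cultures were compared with vehicle cultures, and reduced growth was taken as inhibition.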

[11] = NCI Yeast Anticancer Drug Screen. Data for the wt2 strain (AID 169);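 note: 0% = growth of vehicle-treated yeast cultures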; details: S. cerevisiae wt2 strain growth inhibition, stronger effect = higher value
Outline: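 Compound exposure of yeast; growth compared with vehicle controls; inhibition reported.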

[12] = NCI Yeast Anticancer Drug Screen. Data for the mlh1 strain (AID 171);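 note: 0% = growth of vehicle-treated control cultures of the same strain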; details: S. cerevisiae mlh1 strain growth inhibition, stronger effect = higher value
Outline: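 Compounds are applied to a genetically altered yeast strain, and its growth is compared with that of vehicle-treated cultures to give percent inhibition.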

[13] = NCI Yeast Anticancer Drug Screen. Data for the sgs1 strain (AID 173);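 note: 0% = growth of vehicle-only control cultures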; details: S. cerevisiae sgs1 mutant, stronger effect = higher value
Outline: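 Compounds applied to genetically altered yeast; growth compared with vehicle-treated cultures to give % inhibition.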

[14] = NCI Yeast Anticancer Drug Screen. Data for the rad18 strain (AID 177); details: S. cerevisiae rad18 mutant growth inhibition, stronger effect = higher value
Outline: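 Compounds are applied to a repair-deficient yeast strain, and growth is compared with that of vehicle-treated cultures to give percent inhibition.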

[15] = NCI Yeast Anticancer Drug Screen. Data for the mlh1 rad18 strain (AID 175); details: S. cerevisiae mlh1 rad18 strain growth inhibition, stronger effect = higher value
Outline: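 Cells of a genetically altered yeast strain, deficient in DNA damage repair, were treated with compound. Their growth was then compared with that of vehicle-treated cultures to give inhibition.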

[16] = at 5.0 µM (retest, dose inferred, filed as 0.5)
[17] = at 50.0 µM (retest, dose inferred, filed as 5.0)

Measured: growth inhibition

CCCCCCCCN1C(=O)c2ccccc2C1=O
active: [7]; at 50.0 µM 78.7% | [10]; at 50.0 µM 89.5%
inactive: [1]; at 1.2 µM 0% | [1]; at 3.7 µM 0% | [1]; at 11.0 µM 5% | [1]; at 33.0 µM 10% | [1]; at 100.0 µM 6% | [2]; at 1.2 µM -2% | [2]; at 3.7 µM -1% | [2]; at 11.0 µM -1% | [2]; at 33.0 µM -4% | [2]; at 100.0 µM -6% | [3]; at 1.2 µM 2% | [3]; at 3.7 µM 9% | [3]; at 11.0 µM 14% | [3]; at 33.0 µM 18% | [3]; at 100.0 µM 42% | [4]; at 1.2 µM 0% | [4]; at 3.7 µM 3% | [4]; [16] 20% | [4]; at 11.0 µM 6% | [4]; at 33.0 µM 10% | [4]; [17] 15% | [4]; at 50.0 µM 39.5% | [4]; at 100.0 µM -2% | [5]; at 1.2 µM -3% | [5]; at 3.7 µM -4% | [5]; [16] -7% | [5]; at 11.0 µM -5% | [5]; at 33.0 µM -4% | [5]; [17] 13% | [5]; at 50.0 µM 50% | [5]; at 100.0 µM 0% | [6]; at 1.2 µM -2% | [6]; at 3.7 µM 0% | [6]; at 11.0 µM 6% | [6]; at 33.0 µM 14% | [6]; at 100.0 µM 18% | [7]; [16] 1% | [7]; [17] 36% | [8]; at 1.2 µM -2% | [8]; at 3.7 µM 0% | [8]; at 11.0 µM -1% | [8]; at 33.0 µM -2% | [8]; at 100.0 µM -1% | [9]; [16] -15% | [9]; [17] -7% | [9]; at 50.0 µM -91.1% | [10]; at 1.2 µM 2% | [10]; at 3.7 µM 4% | [10]; [16] 8% | [10]; at 11.0 µM 21% | [10]; at 33.0 µM 39% | [10]; [17] 40% | [10]; at 100.0 µM 50% | [11]; at 1.2 µM -2% | [11]; at 3.7 µM -3% | [11]; at 11.0 µM -4% | [11]; at 33.0 µM -5% | [11]; at 100.0 µM -4% | [12]; at 1.2 µM 0% | [12]; at 3.7 µM 0% | [12]; at 11.0 µM 3% | [12]; at 33.0 µM 7% | [12]; at 100.0 µM 14% | [13]; at 1.2 µM -3% | [13]; at 3.7 µM -1% | [13]; at 11.0 µM 0% | [13]; at 33.0 µM 4% | [13]; at 100.0 µM 13% | [14]; at 1.2 µM -2% | [14]; at 3.7 µM -3% | [14]; at 11.0 µM -2% | [14]; at 33.0 µM 4% | [14]; at 100.0 µM 14%

O=C1c2c(O)cccc2-c2nn(CCNCCO)c3ccc(NCCNCCO)c1c23
inactive: [1]; at 1.2 µM 17% | [1]; at 3.7 µM 43% | [2]; at 1.2 µM 8% | [2]; at 3.7 µM -2% | [2]; at 11.0 µM 11% | [2]; at 33.0 µM 2% | [2]; at 100.0 µM -4% | [3]; at 1.2 µM 15% | [3]; at 3.7 µM 19% | [3]; at 11.0 µM 39% | [3]; at 33.0 µM 54% | [4]; at 1.2 µM 26% | [4]; at 3.7 µM 42% | [4]; [16] 27% | [5]; at 1.2 µM 42% | [5]; at 3.7 µM 29% | [5]; [16] -25% | [5]; at 11.0 µM 40% | [5]; at 33.0 µM 10% | [5]; [17] -14% | [5]; at 50.0 µM 20.4% | [5]; at 100.0 µM 39% | [6]; at 1.2 µM -3% | [6]; at 3.7 µM -2% | [6]; at 11.0 µM -21% | [6]; at 33.0 µM -13% | [6]; at 100.0 µM 2% | [7]; [16] 1% | [7]; [17] -2% | [7]; at 50.0 µM 7% | [8]; at 1.2 µM 26% | [8]; at 3.7 µM 22% | [8]; at 11.0 µM 21% | [8]; at 33.0 µM 5% | [8]; at 100.0 µM 18% | [9]; [16] 26% | [9]; [17] 14% | [9]; at 50.0 µM -7.2% | [10]; at 1.2 µM 1% | [10]; at 3.7 µM -9% | [10]; [16] -24% | [10]; at 11.0 µM -15% | [10]; at 33.0 µM -30% | [10]; [17] -13% | [10]; at 50.0 µM -19.2% | [10]; at 100.0 µM -26% | [11]; at 1.2 µM -46% | [11]; at 3.7 µM -27% | [11]; at 11.0 µM -41% | [11]; at 33.0 µM -53% | [11]; at 100.0 µM -42% | [12]; at 1.2 µM 29% | [12]; at 3.7 µM 7% | [12]; at 11.0 µM 15% | [12]; at 33.0 µM 13% | [12]; at 100.0 µM 21% | [13]; at 1.2 µM 7% | [13]; at 3.7 µM 5% | [13]; at 11.0 µM 7% | [13]; at 33.0 µM 11% | [13]; at 100.0 µM 28% | [15]; [16] -6% | [15]; [17] -7% | [14]; at 1.2 µM 13% | [14]; at 3.7 µM 15% | [14]; at 11.0 µM -2% | [14]; at 33.0 µM 9% | [14]; at 100.0 µM 0%
active: [1]; at 11.0 µM 73% | [1]; at 33.0 µM 81% | [1]; at 100.0 µM 87% | [3]; at 100.0 µM 77% | [4]; at 11.0 µM 74% | [4]; at 33.0 µM 85% | [4]; [17] 79% | [4]; at 50.0 µM 76.9% | [4]; at 100.0 µM 87%
